Source: PubChem (Broad Institute)
F508del corr = CFTR F508del correction in bronchial cells; CFBE cells, YFP halide quenching; stimulated with forskolin plus potentiator P3; % fluorescence drop versus neutral controls; activity (quench increase), % at 7.58 µM; 350,000 tested, 0.36% active; AID 720511;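 active = mean added fluorescence quench of at least 8% versus neutral control, with both replicates also reaching 8%; inconclusive = only one of the mean or replicate conditions met; inactive = mean below 8% and not both replicates reaching 8%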;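 note: cells transiently co-express mutant CFTR-F508del with the halide-sensitive YFP; corrector assay measuring rescue of mutant channel to the surface after 24 h compound exposure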
Wnt bcat act = activators of Wnt/beta-catenin signaling; Wnt/beta-catenin reporter cell assay, activator, plate reader; activation, % at 9.35 µM; 300,000 tested, 1.2% active; AID 743398; in the data active = activation above about 30%, passing the limit was not always enough; inconclusive = no clear call, values can overlap the other calls;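 note: 0% = neutral control wells and 100% = positive control wells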
MITF act = increases MITF-driven TRPM1 promoter luciferase signal | SK-MEL-5 TRPM1-promoter luciferase, 24 h; % of positive control, neutral wells = 0 | activation, % at 12.5 µM | 300,000 tested, 0.75% active | AID 588334;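 active = mean activation of at least 80% with every replicate also reaching 80%; inconclusive = mean reaches 80% but some replicate falls short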;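 note: 0% = neutral control wells and 100% = parthenolide positive control wells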
INS-1E GSIS act = GLuc luminescence reporter in INS-1E cells, primary screen for activators of glucose-dependent secretion of insulin | INS-1E GLuc reporter insulin secretion, 2-3 h | activation, % at 16.6 µM | 370,000 tested, 0.61% active | AID 743287;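 active = lowest replicate activation of at least 40%, so every replicate reaches that level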;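 note: 0% = median of neutral control wells and 100% = median of IBMX positive control wells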
HIV Env fusion = HIV envelope-mediated fusion inhibition; AID 651610; 360,000 tested, 1.1% active; HeLa-JRFL Env/CEM21 cell fusion, luciferase; inhibition, % at 12.3 µM;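 active = mean replicate inhibition score of at least 50 and every replicate individually at or above 50; inconclusive = only one of the two criteria met; inactive = mean below 50 and not all replicates reaching 50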;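 note: 0% = plate neutral controls and 100% = maraviroc near 300 nM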
The depositor's hits bear a star; i = inactive; u = inconclusive; x = no result shown; ! = a repeat was not active; [ ] = another dose, or the depositor's remark. In the library only some 2.7% were active in any assay of this set; here they are far more common.

SMILES | F508del corr | Wnt bcat act | MITF act | INS-1E GSIS act | HIV Env fusion
Cc1ccc(/C=N/Nc2cccc(C(=O)O)c2)s1 | x | x | -48 | 23 | 40
COc1ccc(-c2ccc3c(c2)O[C@H](CN(C)C(C)=O)[C@H](C)CN([C@H](C)CO)S3(=O)=O)cc1 | 3 | x | x | -5 | 1[16.7 µM]
CC(=O)N1[C@H](CO)[C@H]2c3ccccc3N(C(=O)c3ccccc3)C[C@H]21 | 0 | x | x | 11 | x
CC1CN(c2ccc([N+](=O)[O-])c(NCCOc3ccccc3)c2)CC(C)N1 (stereo unspecified) | 1 | -2 | x | x | -3
COc1ccc(NC(=O)Nc2cccc(OC)c2)cc1 | x | u | 96* | x | -63
CCCc1ccc(-c2cc(NC(=O)Cc3c[nH]c4ccccc34)ccc2Nc2cccnc2)cc1 | 2 | -3 | x | x | 20
C[C@@]12C(=O)N(Cc3ccccc3)CC(=O)N1[C@H]1c3ccccc3OC[C@@H]1[C@@H]2c1ccccc1 | 2 | -2 | 12 | x | 104*
CNC(=O)COc1coc(CN2CCN(C(=O)c3ccco3)CC2)cc1=O | 1 | 35* | -2 | 17 | 5
C[C@@H]1CCCCO[C@@H](CN(C)S(=O)(=O)c2ccc(Cl)cc2)[C@@H](C)CN([C@@H](C)CO)C(=O)c2cc(NC(=O)Nc3ccc4c(c3)OCO4)ccc2O1 | -3 | x | x | 30 | -3[16.7 µM]
COc1ccc(OC)c(N/C=C/C(=O)c2ccccc2)c1 | 2 | -3 | x | 7 | 10
Cc1ccccc1Cc1c(C)nc2c(C(=O)NCc3ccco3)cnn2c1C | -1 | 1 | 3 | 46* | x
CCn1c2ccccc2c2cc(NC(=O)CSc3nnc(-c4ccccc4OC)n3N)ccc21 | x | x | 4 | -28 | 133*
CC1CCc2c(nc3sc4c(c3c2N)CCCC4)C1 (stereo unspecified) | x | 25 | 39 | 12 | -29
CCN(CC)c1ccc(/C=N/NC(=O)CC(C)C)cc1 | -2 | -2 | 21 | 2 | 8
COc1ccc(-c2cnc3c(c2)C(=O)N([C@@H](C)CO)C[C@@H](C)[C@H](CN(C)S(=O)(=O)c2ccc(OC)cc2)O3)cc1 | 0 | x | x | -16 | 0[16.7 µM]
COc1cccc(NC(=O)N(C)C[C@H]2OCc3ccccc3-c3c(n(C)c4ccccc34)C(=O)N([C@H](C)CO)C[C@H]2C)c1 | 8.4*! | -2 | x | -20 | -62
CCc1nnc(NC(=O)CSc2nnc3nc(C)cc(C)n23)s1 | -2 | -1 | -2 | 43* | -7
Cc1ccc(-c2nnc(SCC(C)C)n2C)cc1 | x | 61* | 28 | x | -39
CC(=O)Nc1cccc(-n2c(=O)n(Cc3ccccc3)c(=O)c3[nH]cnc32)c1 | 0 | -1 | -6 | 43* | -50
CN(C)/C=C/C=C1C(=O)CCCC1=O | x | 73* | -3 | x | -3
O=C(Nc1ccccc1)c1ccc(C(=O)Nc2ccccc2)nc1 | 2 | 44* | 55 | 4 | 12
CN1C(=O)c2cc(NC(=O)C3CCCCC3)ccc2OC[C@@H]2O[C@@H](CC(=O)NCCc3ccncc3)CC[C@H]21 | 4 | x | x | 3 | -36[16.7 µM]
C[C@@H]1CN([C@H](C)CO)C(=O)c2cc(NC(=O)NC3CCCCC3)ccc2O[C@@H](C)CCCCO[C@@H]1CN(C)C(=O)Nc1ccc(F)cc1 | 1 | x | x | 3 | x
O=[N+]([O-])c1cccc(-c2nc(-c3ccccc3)c(-c3cccs3)[nH]2)c1 | x | x | -3 | 48* | x
COCCOC(=O)N1C(=O)[C@@]2(c3ccccc31)[C@H](c1ccc(OCCO)cc1)N1[C@H](c3ccccc3)[C@H](c3ccccc3)OC(=O)[C@H]1[C@@H]2C(=O)N1CCN(c2ncccn2)CC1 | 1 | x | x | x | -211[16.7 µM]
SMILES | F508del corr | Wnt bcat act | MITF act | INS-1E GSIS act | HIV Env fusion
CC(=O)N1C[C@@H]2C(c3ccccc3)[C@@H](C1)N2CC(F)(F)F (stereo partly specified) | x | x | x | 19 | x
O=C1CS/C(=N/N=C/c2c[nH]c3ccccc23)N1 | 0 | 0 | x | -4 | -27
O=C(c1ccccc1)c1ccc2ccccc2n1 | x | x | 33 | 50* | -125
COc1ccccc1-c1noc(-c2cccs2)n1 | -4 | 23 | 121* | x | x
O=C(Cn1c(/C=C/c2ccccc2)nc2ccccc21)Nc1ccc(F)cc1 | 1 | 16 | 85* | -18 | -64
COc1cccc(NC(=O)c2ccc3c(c2)N(C)CCS3)c1 | 3 | 50* | 58 | -13 | -189
O=C1[C@H]2[C@@H](c3ccc(F)cc3)N3C(=O)N(c4ccccc4)C(=O)[C@@]3(Cc3ccc(Cl)cc3)[C@H]2C(=O)N1C1CCCCC1 | 1 | -5 | -4 | 34 | 100*
Cc1c(Cl)cccc1NC(=O)CCCN1C(=O)c2cccnc2C1=O | 1 | 34* | 8 | 0 | 3
O=C(Nc1ccc2c(c1)[C@@H]1C[C@H](CC(=O)N3CCc4ccccc4C3)O[C@H](CO)[C@@H]1O2)NC1CCCC1 | 1 | x | x | 15 | 12[16.7 µM]
O=C(Nc1nccs1)C(=O)c1c[nH]c2ccccc12 | x | 59* | u | x | -165
CCNC(=O)C[C@H]1C=C[C@@H](NS(=O)(=O)c2ccc(F)cc2)[C@H](CO)O1 | -1 | x | x | 13 | -9[16.7 µM]
Oc1ccccc1/C=N/N1CCN(c2ccccn2)CC1 | -1 | 38* | 71 | 6 | -43
CCC(=O)N1CC(=O)N2[C@H](CO)[C@H](c3ccc(C#Cc4cccc(OC)c4)cc3)[C@@H]2C1 | -3 | x | x | -15 | x
Cc1ccc(C(=O)CC(SCC(=O)O)c2ccc([N+](=O)[O-])cc2)cc1 (stereo unspecified) | -1 | 90* | 14 | 2 | 3
Nc1ccn([C@@H]2O[C@H](C(=O)NCCc3ccc(F)cc3)[C@@H](O)[C@H]2O)c(=O)n1 | -1 | 0 | x | 7 | 16
COc1ccc(Cc2nc3ccc(C(=O)N4CCC(C(N)=O)CC4)cc3o2)cc1 | 1 | -5 | x | x | 20
COc1ccc2cc(CCNC(=O)c3ccco3)c(=O)[nH]c2c1 | -2 | 34* | 54 | 16 | -84
COc1ccc(-c2ccc(SCC(=O)NC3CCCCC3)nn2)cc1OC | 2 | -1 | 64 | 105* | -14
CO[C@@H]1CN(C)C(=O)c2cc(NC(=O)NC3CCCC3)ccc2OC[C@@H](C)NC[C@@H]1C | x | x | x | -15 | x
C[C@@H]1CN([C@@H](C)CO)C(=O)c2cc(NS(=O)(=O)c3ccc(Cl)cc3)ccc2O[C@@H]1CN(C)S(=O)(=O)c1ccccc1 | -2 | x | x | -14 | -29[16.7 µM]
COC(=O)c1ccc(Oc2nc(Nc3ccc(C)c(C)c3)nc(N(C)C)n2)cc1 | x | x | 3 | -41 | 65*
O=c1cc(O)c2sc(Nc3ccc(F)c(Cl)c3)nc2[nH]1 | 0 | -2 | -30 | -11 | 68*
O=C(Nc1ccc2c(c1)OCO2)N[C@@H]1CC[C@H](CCNC(=O)C2CCOCC2)O[C@@H]1CO | 1 | x | x | -5 | -1[16.7 µM]
O=c1[nH]c(SCCOc2ccccc2F)nc2ccccc12 | 2 | 4 | 18 | -2 | -15
O=C(C[C@@H]1CC[C@H]2[C@@H](COC[C@@H](O)CN2C(=O)c2ccc(F)cc2)O1)Nc1nccs1 | 2 | x | x | 2 | x
